These results are taken from PubChem BioAssay AID504434 (National Center for Advancing Translational Sciences (NCATS), 2011).

A number with no mark means an inactive call. Activity calls are given as the source filed them. Calls come from the whole dose curve; as a rule, active = well fitted curve in the direction sought with a large enough effect; inconclusive = small, poorly fitted or top-dose-only effect, or effect the other way, or another doubt; inactive = no such curve, though single readings can be large or run the other way.

The test is described as follows: Secondary Assay for lipid storage modulators: AML12 cell LDSA assay for probe SAR. The conditions noted are these: AML12 lipid droplet accumulation, BODIPY 493/503 imaging, oleate; series mostly up to 46.1 µM; activity change, negative = inhibition: at the top concentration. The source says: NIH Molecular Libraries Probe Production Centers Network [MLPCN] NIH Chemical Genomics Center [NCGC] MLPCN Grant: 1 R03 MH085686-01 Assay Submitter (PI): Beller, Mathias; Max-Planck-Institut fur Biophysikalische Chemie NCGC Assay Overview: Storing lipids as a reservoir for energy or the anabolism of elementary metabolites is a common feature of probably all cells and is conserved from bacteria to humans. The universal cellular lipid storage organelle is the so-called lipid storage droplet (LD). Although ubiquitous, LDs share a simple structure composed of a hydrophobic core that harbors the storage lipids, which is shielded by a droplet-specific phospholipid monolayer to which proteins are attached. The current model of LD biogenesis involves an incorporation of the lipid core into the membrane leaflets of the endoplasmic reticulum (ER) followed by a subsequent budding-like maturation of a LD, which ultimately pinches off. Once released, LD volume can increase by localized lipogenesis or fusion of existing droplet. Storage lipids are re-mobilized enzymatically by lipase activity. Lipase regulation in the adipocyte is heavily studied and involves multiple components including catecholamine signaling, the LD-associated proteins Perilipin and comparative gene identification (CGI-58) and at least two lipases named hormone sensitive lipase (HSL) and adipocyte triglyceride lipase (ATGL). LD regulation outside of the adipocyte is poorly understood and only few components are known. However, there is an urgent need to learn more about ectopic fat depots as mislocalized storage of lipids, for example in the liver or muscle, is an eminent health problem associated with insulin resistance or the metabolic syndrome.
NCGC Assay Protocol Summary: The assay was performed with AML12 cells, using an oleic acid feeding protocol similar to the S3 assay. We dispensed 4 uL of cells to give 700 cells/well into Greiner bio-one 1,536-well plates (black walled, clear bottom). Triacsin C (Sigma-Aldrich T-4540), an inhibitor of long-chain fatty acyl CoA synthetase that blocks synthesis of triglycerides, was used as a positive control for lipid under-storage using a final concentration of 20 uM. The orexin antagonist, SB408124 - previously identified to stimulate lipid over-storage, was used as a positive control for lipid over-storage using a final concentration of 20 uM. A total of 23 nL of compound solution of different concentrations were transferred to the assay plates using a Kalypsys pin tool equipped with a 1,536-pin array containing 10-nL slotted pins (FP1S10, 0.457-mm diameter, 50.8 mm long; V&P Scientific). One microliter of oleic acid was added (400 uM final concentration), and the plate was lidded with stainless steel rubber gasket lined lids containing pinholes. After 18-24 h incubation at […] and 95% humidity, 4 uL of the dyes BODIPY 493/503 (Molecular Probes) and the Cell Tracker Red CMTPX dye (Molecular Probes) were added to the wells to stain lipid droplets and enumerate cell number, respectively. Fluorescence was detected by excitation of the fluorophores with a 488-nm laser on an Acumen Explorer (TTP Lab Tech). The total intensity in channel 2 (500-530 nm) reflected lipid droplet accumulation. Cells were detected using channel 3 (575-640 nm) with 5-um width and 100-um depth filters. The ratio of the number of objects in PMT channel 2 over the number of objects in PMT channel 3 was also calculated. Percent activity was computed relative to an internal control (100% inhibited lipid droplet deposition due to the presence of 20 uM Triacsin C), which was added to 32 wells/plate.
With `O=C(NC1CCCc2c1cnn2-c1ccc(F)cc1F)C1CCCCC1` (stereo not given), the “activity change, negative = inhibition” value was 5.26%.

Regarding `COc1ccccc1NC(=S)N1CCN(c2cc(Cl)ccc2C)CC1`, the “activity change, negative = inhibition” value was -20%.

On to `COc1ccc(CCNC(=O)c2cc3sccc3n2Cc2ccc(Cl)cc2)cc1OC`, for which the Potency is 30.7 nM (active).

For `O=C(Cc1cccs1)Nc1nc(-c2ccncc2)cs1`, the “activity change, negative = inhibition” value is 10%.

In the case of `COc1ccc(-c2cnc(SCC(=O)Nc3nc(C)cs3)n2Cc2ccco2)cc1`, the “activity change, negative = inhibition” value was -16.5% [at 30.7 µM].

As to `CC1=C(C(=O)NC2CCCc3c2cnn3-c2ccc(F)cc2F)OCCO1` (stereo not given), the “activity change, negative = inhibition” value was -10.5%.

Take `COc1ccc(Cl)cc1NC(=S)N1CCN(c2ccccc2F)CC1`: the “activity change, negative = inhibition” value is 42.9%.

Turning to `CCOC(=O)C1CCN(C(=O)C(C)(C)NC(=O)Nc2cccc(C(=O)OC)c2)CC1`, the “activity change, negative = inhibition” value is -29.2%.

Regarding `Cc1ccc(-c2cnc(SCC(=O)Nc3nccs3)n2Cc2ccco2)cc1`, the “activity change, negative = inhibition” value was -10.1%.

`O=C(NC1CCCc2c1cnn2-c1ccc(F)cc1F)c1cccc(=O)[nH]1` (stereo not given): the “activity change, negative = inhibition” value was -22.4%.

For `COc1ccc(CCNC(=O)c2cc3sc(C)cc3n2C)cc1OC`, the “activity change, negative = inhibition” value is 8.57%.

Consider `O=C(NC1CCCc2c1cnn2-c1cc(F)cc(F)c1)c1cccc2nccnc12` (stereo not given), for which the “activity change, negative = inhibition” value was -45.6% [at 30.7 µM].

With `CC(C)(C)OC(=O)NCCOCCOCCOc1ccc(-n2ncc3c2CCCC3NC(=O)c2ccccn2)cc1` (stereo not given), the “activity change, negative = inhibition” value is -35.4%.

Regarding `O=C(NC1CCCc2c1cnn2-c1ccc(F)cc1F)c1cnsn1` (stereo not given), the “activity change, negative = inhibition” value is -14.3%.

As for `CCn1c(-c2ccc(C)cc2)cnc1SCC(=O)Nc1nc(C)cs1`, the “activity change, negative = inhibition” value was -8.86%.

For `CCOC(=O)C1CCN(C(=O)C(C)(C)NC(=O)Nc2ccc3ccccc3c2)CC1`, the “activity change, negative = inhibition” value was -61.8%.

`O=C(NC1CCCc2c1cnn2-c1ccc(F)cc1F)c1c(F)cccc1Cl` (stereo not given): the “activity change, negative = inhibition” value was 0%.

With `O=C(NC1CCCc2c1cnn2-c1ccc(F)cc1F)c1ccncc1` (stereo not given), the “activity change, negative = inhibition” value is -15.8%.

As to `COCCn1c(-c2ccc(C)cc2)cnc1SCC(=O)Nc1nc(C)cs1`, the “activity change, negative = inhibition” value was -34.2%.

Turning to `COc1cccc(-n2ncc3c2CCCC3NC(=O)c2ccccn2)c1` (stereo not given), the Potency is 44.5 nM [inconclusive] (active).

For `CCOc1ccc(CCNC(=O)c2cc3sccc3[nH]2)cc1OCC`, the “activity change, negative = inhibition” value was -1.32%.

Take `O=C(NC1CCCc2c1cnn2-c1ccc(F)cc1F)c1cccc(F)c1F` (stereo not given): the “activity change, negative = inhibition” value is -1.43%.

As for `CCOC(=O)C1CCN(C(=O)C(C)(C)NC(=O)Nc2ccc(OC)c(Cl)c2)CC1`, the “activity change, negative = inhibition” value is -44.8%.

For `COc1ccc(NC(=S)N2CCN(c3cccc(Cl)c3)CC2)c(OC)c1`, the “activity change, negative = inhibition” value is 15.7%.

In the case of `Cc1cccc(-c2ccc3ncnc(NCc4cccc(F)c4)c3c2)c1`, the “activity change, negative = inhibition” value is -19.7%.

In the case of `O=C(NC1CCCc2c1cnn2-c1ccc(F)cc1F)c1cccs1` (stereo not given), the “activity change, negative = inhibition” value was -23.7%.

Turning to `CCOC(=O)C1CCN(C(=O)C(C)(C)NC(=O)Nc2cccc(-c3csc(C)n3)c2)CC1`, the “activity change, negative = inhibition” value was -30.2%.

As to `O=C(NC1CCCc2c1cnn2-c1ccccc1F)c1ccc2ncccc2c1` (stereo not given), the “activity change, negative = inhibition” value was 12.9%.

For `O=C(CSc1nnc(NCc2ccccc2)s1)Nc1nc(-c2ccc(F)c(F)c2)cs1`, the “activity change, negative = inhibition” value was 30%.

Take `O=C(CSc1nnc(NCc2ccccc2)s1)Nc1nc(-c2cccc(Br)c2)cs1`: the “activity change, negative = inhibition” value was 18.6%.

`O=C(Cc1cccs1)Nc1nc(-c2ccc3c(c2)CCC3)cs1`: the “activity change, negative = inhibition” value is 12.9%.

Consider `Cc1ccc(-c2cnc(SCC(=O)Nc3nc(C)cs3)n2Cc2ccco2)cc1`, for which the “activity change, negative = inhibition” value was -24.1%.

With `CCn1c(C(=O)NCCc2ccc(OC)cc2)cc2sccc21`, the “activity change, negative = inhibition” value was -5.26%.

For `CCOC(=O)C1CCN(C(=O)C(C)(C)NC(=O)Nc2ccc3sccc3c2)CC1`, the “activity change, negative = inhibition” value was -34.8%.

`CCOc1ccc(CCNC(=O)c2cc3sccc3n2C)cc1OCC`: the “activity change, negative = inhibition” value is -27.6%.

As for `O=C(NC1CCCc2c1cnn2-c1ccc(F)cc1F)c1cnon1` (stereo not given), the “activity change, negative = inhibition” value was -39.5%.

As to `O=C(NC1CCCc2c1cnn2-c1ccc(F)cc1F)c1ccccc1` (stereo not given), the “activity change, negative = inhibition” value was -7.89%.

With `O=C(Nc1cccc2nn(-c3ccc(F)cc3)cc12)c1ccccn1`, the “activity change, negative = inhibition” value is -9.21%.

With `COc1ccc(CCNC(=O)c2cc3sccc3n2Cc2ccc(F)cc2)cc1OC`, the Potency was 3150 nM (active).

Take `COc1ccc(Cl)cc1NC(=S)N1CCN(c2ccccc2)CC1`: the “activity change, negative = inhibition” value was -22.9%.
